# Screening data: PubChem, National Center for Advancing Translational Sciences (NCATS)
# Compounds with a hit are over-represented: about 3.8% of the library has one in this group of screens.
# VDR inhibitor – blocks the human vitamin D receptor. P11473. VDR-SRC2-3 peptide fluorescence polarization, 2 h. Potency, µM, for inactives: max response, negative = inhibition, hits mostly inhibitors. 0.93% of 400,000 active. AID 504847
#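 Reagent solutions, kept cold and dark, are dispensed first; compounds are then pinned in at 23 nl, plates briefly spun, and incubated 2 h at ambient temperature. Inhibition of VDR–SRC2-3 peptide binding is read by fluorescence polarization.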
# GCN5L2 inh – blocks human GCN5L2 histone acetyltransferase; 0.21% of 390,000 active; AID 504327; Q92830; GCN5L2 HAT assay, ThioGlo1 CoA-SH fluorescence; Potency, µM (doses to about 58.9 µM), for inactives: top-dose activity change, negative = inhibition, hits mostly inhibitors
# Target sequence (Q92830 whole entry, looked up): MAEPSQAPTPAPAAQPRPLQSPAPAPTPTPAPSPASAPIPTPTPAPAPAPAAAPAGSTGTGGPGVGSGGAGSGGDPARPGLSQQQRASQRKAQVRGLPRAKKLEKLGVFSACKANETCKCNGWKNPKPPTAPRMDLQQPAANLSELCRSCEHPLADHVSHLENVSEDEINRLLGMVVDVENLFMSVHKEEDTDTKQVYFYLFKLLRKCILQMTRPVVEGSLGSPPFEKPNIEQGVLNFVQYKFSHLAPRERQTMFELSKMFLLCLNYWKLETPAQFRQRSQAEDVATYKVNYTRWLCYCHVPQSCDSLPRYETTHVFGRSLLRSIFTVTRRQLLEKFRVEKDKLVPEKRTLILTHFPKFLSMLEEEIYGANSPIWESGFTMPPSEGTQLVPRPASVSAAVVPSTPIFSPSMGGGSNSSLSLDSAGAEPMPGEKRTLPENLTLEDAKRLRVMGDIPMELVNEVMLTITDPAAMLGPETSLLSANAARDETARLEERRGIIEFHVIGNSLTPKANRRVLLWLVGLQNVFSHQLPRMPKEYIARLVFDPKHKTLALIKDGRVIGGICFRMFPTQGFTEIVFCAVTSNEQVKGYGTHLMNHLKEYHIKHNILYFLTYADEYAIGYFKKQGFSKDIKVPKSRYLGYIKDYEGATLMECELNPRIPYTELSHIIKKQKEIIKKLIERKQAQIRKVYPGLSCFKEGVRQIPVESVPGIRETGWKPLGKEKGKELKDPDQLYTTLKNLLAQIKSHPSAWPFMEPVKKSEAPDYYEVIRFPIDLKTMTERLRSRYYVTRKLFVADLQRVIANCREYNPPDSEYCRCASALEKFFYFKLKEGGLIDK
#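 GCN5L2 (20 nM) in 50mM HEPES pH 7.5, 0.1mM EDTA, 0.01% Tween-20 preincubated 15 min with compounds at room temperature. Reaction started with H3(1-25) 75uM, acetyl-CoA 70uM, ThioGlo1 50uM; CoA-thiol fluorescence (Ex340/Em540) read at 0 and 20 min.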
# Sfp PPTase inh – blocks B. subtilis Sfp PPTase activity; Q9F4F7; Biochemical Sfp PPTase activity, qHTS; Potency, µM, for inactives: largest response in the series, negative = inhibition, usual class: inhibitors; 3.5% of 310,000 active; AID 1490;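 further: the enzyme is Sfp with the accession as filed and its product quenches rhodamine fluorescence; 0% = enzyme reaction without inhibitor and -100% = no enzyme wells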
#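 Step 1, compound plus 15 nM Sfp-PPTase, 15 min, room temperature. Step 2, add rhodamine-CoA (5 uM) and BHQ-2-YbbR (12.5 uM). Step 3, read 525/598 nm fluorescence at 0 and 30 min.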
# TrxR1 substrate – is turned over as a substrate by rat TrxR1; O89049; purified TrxR1 substrate turnover, NADPH consumption readout; Potency, µM (titrated, usually from 114 µM), for the others: at the highest dose activity change, negative = substrate turnover; 0.01% of 390,000 active; further: nearly all actives have a fitted effect of over 50% in size
#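 Rat TrxR1, dispensed at 90 nM, was prereduced with 400 uM NADPH (final) for 5 min at ~22 deg C, then incubated with compound 15 min before 400 uM selenite. A first-read NADPH fluorescence drop versus no-compound background flagged substrates.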
# GLS inh – glutaminase GLS (human) inhibition | GLS enzymatic activity, qHTS titration | Potency, µM (series often up to 45.5 µM), inactives show top-dose activity change, negative = inhibition, most hits filed as inhibitors | 0.21% of 410,000 active | O94925
#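 Two-point fluorescence kinetic (t0, 30 min RT) for hKGA; glutamate detected via glutamate oxidase–HRP–Amplex Red. Substrate: 1 mM L-glutamine solution; buffer 45 mM KH2PO4, pH 8.2.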
# rTrxR1 inhibitor – blocks rat thioredoxin reductase 1; O89049; recombinant rTrxR1, NADPH fluorescence consumption, selenite substrate; Potency, µM (highest dose often 114 µM), for the others: at the highest dose activity change, negative = inhibition, hits mostly inhibitors; 1% of 390,000 active; further: nearly all actives have a fitted effect of over 65% in size
#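 Rat TrxR1 (90 nM in the dispensed reagent) was pre-reduced with 400 uM NADPH for 5 min at room temperature, then incubated with compound for 15 min. After 400 uM selenite was added, NADPH fluorescence (Ex 340/Em 450 nm) was followed for 8 min.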
# Active calls of the source: *; ? = inconclusive; . = no result given; ! = a repeat was not active; [ ] = remark or other dose. The call rests on the fitted dose curve; in most records, active means well fitted curve in the direction sought with a large enough effect; inconclusive means small, poorly fitted or top-dose-only effect, or another doubt; inactive means no such curve, though single readings can be large; an effect the other way counts as inactive or inconclusive. Unless noted, on the % scale 0 is the no-effect control and ±100 the full control effect; potency means the concentration at half of the fitted maximal effect.
SMILES,VDR inhibitor,GCN5L2 inh,Sfp PPTase inh,TrxR1 substrate,GLS inh,rTrxR1 inhibitor
CCCCCCCCCCCCCC[n+]1ccc(C)cc1,?,-0.9%,56.2µM*,.,0.5%,.
O=S(=O)(/N=C(/NS(=O)(=O)c1ccccc1)c1ccccc1)c1ccccc1,-3.1%,8.4%,17.1%,8.5%[57.1 µM],-13.2%,10.5%
Cn1nc(C#N)c(=O)[nH]c1=O,13.6%,.,.,10.0%[57.1 µM],1.7%,-17.3%[57.1 µM]
O=C(CCS(=O)(=O)c1ccc(Br)cc1)Nc1cc(F)ccc1F,14.1%,2.4%,-4.8%,-1.2%,?,35.5µM*
CCOCCCNC(=O)/C(C#N)=C/c1ccc([N+](=O)[O-])o1,2.2%,-6.8%,0.6%,-6.4%[57.1 µM],2.2%,3.16µM*
COc1ccc(C(C)=O)cc1COC(=O)c1ccc(S(=O)(=O)N(C)C)cc1,-8.0%,-6.1%,-2.0%,4.7%,1.7%,44.7µM*
O=C(CCCn1c(=O)c2sccc2n(Cc2cccc(Cl)c2)c1=O)NCc1ccc2c(c1)OCO2,2.3%,-5.0%,.,-0.8%,7.9%,2.2%
O=C(/C=C/c1ccccc1)c1cc(Br)ccc(=O)c1O,22.4µM*,-16.4%,15.8µM*,-10.0%,24.4%,?
S=C(c1ccc(-c2ccc(Cl)cc2Cl)o1)N1CCCCC1,-8.1%,0.3%,56.2µM*,-11.5%,1.1%,-22.2%
CN1CCN(c2nc(-c3ccccc3)nc3c2oc2ccccc23)CC1,6.1%,-0.9%,22.9%,10.3%[57.1 µM],2.9%,1.4%[57.1 µM]
CC(Nc1cccc(F)c1)C(=O)Nc1ccc(S(N)(=O)=O)cc1 (stereo not drawn),-1.3%,-2.3%,17.1%,9.8%,4.7%,13.4%[57.1 µM]
CCCc1cc(C(=O)OC)c(NC(=O)OCC)s1,5.5%,-2.4%,-5.4%,-2.8%,1.2%,15.1%
COc1cc(OC)cc(C(=O)/C=C2\Sc3ccccc3N2C)c1,-8.2%,-12.4%,50.1µM*,-7.0%[57.1 µM],2.3%,-7.6%[57.1 µM]
Nc1cccc(NC(=O)CN2CCOCC2)c1,-14.7%,-17.4%,4.6%,6.0%,-6.3%,2.6%[57.1 µM]
CCC1C/C(=C\c2cc(OC)c(OC)cc2OC)C(=O)/C(=C/c2cc(OC)c(OC)cc2OC)C1 (stereo not drawn),-28.1%,-26.3%,56.2µM*,-6.2%,-6.6%,-3.0%
CCOC(=O)c1ccc(-n2c(CN3CCC(O)CC3)nc3ccc([N+](=O)[O-])cc3c2=O)cc1,-14.3%,-8.3%,17.8µM*,-10.3%,-6.6%,50.1µM*
Cc1c(N2C(=O)/C(=C/C3CC=CCC3)SC2=S)c(=O)n(-c2ccccc2)n1C (stereo not drawn),?,-22.4%,44.7µM*,-4.4%[57.1 µM],-8.1%,?
CCc1cc(SC#N)ccc1N,-1.1%,-2.1%,11.8%,-1.6%[57.1 µM],-5.4%,23.6%[57.1 µM]
COc1cccc(OC)c1C(=O)Nc1sc2c(c1C#N)CCC2,7.5%,?,39.8µM*,9.9%[57.1 µM],-2.1%,3.2%[57.1 µM]
COc1cc(C(=O)N2CCCCC2)ccc1OCC(=O)Nc1ccc(F)cc1,-10.3%,-3.5%,.,1.1%,-2.0%,13.6%
COc1ccc(/C=C(\NC(=O)c2cccs2)C(=O)Nc2cccc3ccccc23)cc1OC,0.5%,-4.6%,26.8%,9.4%[57.1 µM],-5.5%,19.3%[57.1 µM]
O=C(c1ccc(Br)cc1)C(CN1CCOCC1)c1ccccc1 (stereo not drawn),39.8µM*,-22.5%,-21.4%,15.7%[57.1 µM],-4.7%,?
O=C(CCCCC(=O)Sc1ccccc1)Sc1ccccc1,79.4µM*,.,.,9.0%[57.1 µM],-18.9%,16.1%[57.1 µM]
O=C(NCc1ccc(F)cc1)C1CC(=O)N(C2CCCCCCC2)C1 (stereo not drawn),-5.2%,-3.5%,15.5%,7.0%[57.1 µM],0.9%,18.4%[57.1 µM]
O=C(NN1C(=O)/C(=C/C=C/c2ccccc2)SC1=S)c1ccncc1,?,-10.5%,-29.4%,-7.6%[57.1 µM],-2.1%,-8.4%[57.1 µM]
SMILES,VDR inhibitor,GCN5L2 inh,Sfp PPTase inh,TrxR1 substrate,GLS inh,rTrxR1 inhibitor
CC(NC(=O)/C(C#N)=C/c1ccco1)c1ccccc1 (stereo not drawn),-11.8%,-12.9%,50.1µM*,-12.3%,-2.2%,1.6%
CCOC(=O)N1CCN(C(=O)c2ccc3c(c2)N(Cc2ccc(F)cc2)CCS3)CC1,?,-6.3%,-4.9%,20.8%[57.1 µM],22.0%,11.3%[57.1 µM]
O=C(NCc1ccco1)c1csc(Nc2ccccc2Cl)n1,-13.8%,-12.4%,28.2µM*,-1.5%,1.5%,?
Nc1[nH]nc2nc3ccccc3nc12,-0.7%,-18.6%,9.0%,.,.,.
CSc1ncccc1C(=O)OCC(=O)c1cc(C)n(C)c1C,-20.9%,-1.0%,.,1.2%,7.5%,3.2%
CC(NC(=O)/C(C#N)=C/c1cccs1)c1ccccc1 (stereo not drawn),0.1%,-5.1%,0.8%,6.7%[57.1 µM],-8.6%,17.0%[57.1 µM]
CN(C(=O)COC(=O)COc1ccc2ccccc2c1)c1ccccc1,.,.,.,.,0.5%,.
CCc1nc2ccc(C(=O)NCc3ccc(C)o3)cc2nc1CC,-5.2%,0.7%,4.8%,-1.6%,4.0%,9.5%
COc1ccc(-n2nc(C(=O)Nc3cccc(C(F)(F)F)c3)c3c4ccccc4n(C)c3c2=O)cc1,0.4%,-6.1%,.,23.8%,-3.7%,36.0%
COc1ccc(C(=O)Nc2cccc(-c3nc4cccnc4s3)c2C)c(OC)c1,7.5%,-20.4%,.,-3.9%,-6.7%,-26.2%
O=C1NC[C@H](Cc2ccc(O)cc2)N(C[C@@H]2CCCN2C[C@H](Cc2ccccc2)N2C[C@H](Cc3ccc(O)cc3)N(CC3CCCCC3)C(=O)C2=O)C1=O,.,.,.,.,-12.3%,.
Cc1cc(C(=O)NNC(=O)/C=C/c2ccco2)c(C)o1,?,-5.7%,.,3.9%,10µM*,2.82µM*
CCCn1c(NCc2ccco2)nc2ccccc21,-9.8%,-7.2%,5.0%,3.8%,10.5%,0.7%
CCC(Sc1nc2ccsc2c(=O)n1Cc1ccc(C(=O)O)cc1)C(=O)Nc1cccc(OC)c1 (stereo not drawn),.,.,.,.,4.3%,.
Cc1ccc(C)n1/N=C1/NC(=O)CS1,20.1%,1.7%,?,-13.6%,10µM*,?
O=C(Nc1cccc2ccccc12)NC1CCCCC1,9.8%,-1.8%,5.6%,8.0%[57.1 µM],7.5%,14.9%[57.1 µM]
Cc1ccc2[nH]c(=O)c(CN(Cc3ccco3)Cc3nnnn3Cc3ccco3)cc2c1,-10.3%,.,.,1.2%,.,13.2%
Cc1ccc(C(=S)N2CCN(Cc3ccccc3)CC2)s1,?,-5.1%,5.01µM*,7.9%[57.1 µM],66.1%,11.9%[57.1 µM]
N#CCSc1nnc(COc2ccccc2)n1-c1ccccc1,-4.7%,-1.9%,6.7%,-7.5%,-4.1%,-4.8%
COc1ccc(N2CCN(C(=O)c3ccc(Cn4c(=S)[nH]c5ccc(N6CCOCC6)cc5c4=O)cc3)CC2)cc1,10.6%,-4.4%,70.8µM*,7.4%[57.1 µM],0.0%,21.4%[57.1 µM]
CN(C)c1ccc(NC(=O)CN2CCC(NC(=O)C3CCCCC3)CC2)cc1,-4.8%,1.2%,0.2%,12.7%[57.1 µM],49.4%,26.3%[57.1 µM]
